Structures are written as SMILES. Among all 410,000 compounds or so, about 820 (0.2%) were called active. A call without a number means that no potency is given here. About 2% were inconclusive and are not listed. The call rests on the fitted dose curve; in most records, active means well fitted activation curve with a large enough effect; inconclusive means small, poorly fitted or top-dose-only effect; inactive means flat fitted curve, though single readings scatter; cell line not stated here. Only a selection was taken, and actives are over-represented in it overall.

Among the data in PubChem BioAssay AID624263 (National Center for Advancing Translational Sciences (NCATS), 2012) are Potency values, retold here.
Potency means the concentration at half of the fitted maximal effect.

The nature of this assay: A Quantitative High throughput Screen to Identify Chemical Modulators of PINK1 Expression. Further: nearly all actives have a fitted effect of over 65% in size. Particulars: PINK1 immunofluorescence, high-content cytometry, 24 h; series mostly up to 76.6 µM. In short, it runs like this: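 Fluorescence from anti-PINK1 antibody, together with nuclear and cell stains, was scanned on a laser-scanning cytometer. Before staining, stable-line cells were incubated 24 hours with compounds at 5 concentrations; primary antibody 12 h at 10 degrees C.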
In the case of `CCOC(=O)N1CCN(Cc2ccc3c(c2)CN(C(=O)c2cccc(-n4cccn4)c2)CCO3)CC1`, the Potency result was “inactive”.

On to `COc1ccc2oc(=O)c(-c3cn4c(n3)sc3cc(OC)ccc34)cc2c1`, for which the Potency entry was “inactive”.

In the case of `Oc1c(Cl)cc(Cl)c(Cl)c1Cc1c(O)c(Cl)cc(Cl)c1Cl`, the Potency was 2.82 µM (active).

For `COc1cc2nc(N3CCCN(C)CC3)nc(NC3CC3)c2cc1OC`, the Potency entry is “inactive”.

Take `COCC(=O)Nc1cc(C(=O)N2CCCC(c3ccccc3)CC2)c2c(c1)nc(-c1ccncc1)n2C` (stereo not given): the Potency entry was “inactive”.

As for `COc1cc2nc(Cl)nc(NC3CC3)c2cc1OC`, the Potency result was “inactive”.

Turning to `CC(C)(C(=O)NO)c1ccccc1`, the Potency entry was “inactive”.

With `Cc1cc(C)c(S(=O)(=O)NCCCN2CCOCC2)cc1Br`, the Potency result is “inactive”.

Regarding `COc1ccccc1CNc1nc(-c2c(C)noc2C)nc2ccccc12`, the Potency result was “inactive”.

In the case of `Cc1ccc2c(C)nc(N3CCCC(C(=O)NC(C)(C)CO)C3)nc2c1` (stereo not given), the Potency entry was “inactive”.

As to `COc1ccccc1-c1ccnc(-n2ncc(C(=O)NCCCN3CCOCC3)c2C)n1`, the Potency entry was “inactive”.

Regarding `O=C(NN=Cc1ccccc1O)NN=Cc1ccccc1O`, the Potency is 0.891 µM (active).

For `O=[N+]([O-])c1ccc(O)c(/C=N/Nc2ccccc2[N+](=O)[O-])c1`, the Potency is 20 µM (active).

For the molecule `COc1ccc(F)c(CN2CCC3(CCC(CNC(=O)c4ccn(C)n4)O3)CC2)c1` (stereo not given), the Potency entry was “inactive”.

As for `COc1ccc(Cl)cc1-c1cc(C(=O)Nc2cc(OC)c(OC)c(OC)c2)[nH]n1`, the Potency result was “inactive”.

As to `O=c1c(-c2ccc(F)cc2)nc2cnc(N3CCOCC3)nc2n1-c1ccccc1`, the Potency result is “inactive”.

For `Nc1ccc(/C=C/c2ccnc3ccccc23)c([N+](=O)[O-])c1`, the Potency result was “inactive”.

For `O=C(Nc1ccc2ccccc2c1)Nc1ccc2snnc2c1`, the Potency was 44.7 µM (active).

For the molecule `COc1ccc(CCNC(=O)CCCCn2c(=O)c3ccccc3n(Cc3ccccc3)c2=O)cc1OC`, the Potency result was “inactive”.

In the case of `Cc1cnc(C)c(-c2cc(F)c3c(c2)CC(CNC(=O)c2cccc(Cn4cccn4)c2)O3)n1` (stereo not given), the Potency entry was “inactive”.

For `O=C(CSc1nc2cc3c(cc2c(=O)n1CCC1=CCCCC1)OCO3)NCc1ccco1`, the Potency result was “inactive”.

For the molecule `COc1cccc(C(=O)Nc2ccc3oc(-c4ccc5ccccc5c4)nc3c2)c1`, the Potency entry is “inactive”.

As for `CCOc1ccc(CCNC(=O)c2csc3c2CCCCC3)cc1`, the Potency result is “inactive”.

With `CCc1cccc(NC(=S)N(CCN(C)C)C2CCN(C(C)C)CC2)c1`, the Potency result is “inactive”.

Regarding `COc1ccc(C(F)(F)F)cc1NC(=O)c1sc2nc(-c3cccs3)ccc2c1N`, the Potency entry was “inactive”.

In the case of `CN(C)c1ccc(/C=C2\C=Cc3ccccc32)cc1Br`, the Potency entry was “inactive”.

Consider `C=CCn1c(C)cc(C2=NNC(=NCC)SC2)c1C`, for which the Potency entry is “inactive”.

Consider `O=C(CNS(=O)(=O)c1cccc(C(F)(F)F)c1)Nc1ccccc1F`, for which the Potency is 10 µM (active).

In the case of `CCOC(=O)N1CCC(N2CCOc3ccc(CN4CCC(O)(c5cccnc5)CC4)cc3C2)CC1`, the Potency entry was “inactive”.

On to `COc1ccccc1-c1ccnc(-n2ncc(C(=O)NCCc3ccncc3)c2C)n1`, for which the Potency result was “inactive”.

As for `CN1CCCCCC1C(=O)NCCN1Cc2ccccc2OC(c2ccsc2)C1` (stereo not given), the Potency result is “inactive”.

On to `CO[C@H]1[C@H](NC(=O)C(C)C)c2ccccc2C12CCN(Cc1cnc(N(C)C)s1)CC2`, for which the Potency result was “inactive”.

As for `C=CCSc1nsc(NC(=O)Nc2cccc(C(C)=O)c2)n1`, the Potency is 15.8 µM (active).

As for `Cc1ccc(C)c(NC(=O)C2CC(=O)N(C(C)C)C2)c1` (stereo not given), the Potency entry was “inactive”.

As to `CNCCCOc1cc2nc(N3CCCN(C)CC3)nc(NC3CCN(C)CC3)c2cc1OC`, the Potency entry was “inactive”.

Take `COc1ccc(OC)c2sc(N3CCN(C(=O)C4COc5ccccc5O4)CC3)nc12` (stereo not given): the Potency entry was “inactive”.

Consider `c1ccc(CN2CCN(Cc3ccc4c(c3)CN(Cc3c[nH]c5ccccc35)CCO4)CC2)nc1`, for which the Potency entry is “inactive”.

Take `O=C(CCc1ccccc1)Nc1ccc(NC(=O)C2CCCCC2)nc1`: the Potency result is “inactive”.

As to `Cc1cc(C)cc(CN2CCc3nnc(C(NS(C)(=O)=O)C(C)C)n3CC2)c1` (stereo not given), the Potency entry was “inactive”.

Take `CCCCn1c(SCC(=O)N2CCOCC2)nc2c1c(=O)n(C)c(=O)n2C`: the Potency result was “inactive”.

Consider `O=C1COc2ccc(-c3csc(-c4ccc(Cl)cc4)n3)cc2N1`, for which the Potency entry was “inactive”.

Turning to `COc1ccc2cc(-c3nc(Cl)c4c5c(sc4n3)CC(C)CC5)c(=O)oc2c1` (stereo not given), the Potency is 15.8 µM (active).

`COc1ccccc1CNC(=O)C1CCN(S(=O)(=O)c2ccc3c(c2)OCCO3)CC1`: the Potency result was “inactive”.

In the case of `CCC1CN(CCNC(=O)c2cccc(C)n2)Cc2cc(OC)ccc2O1` (stereo not given), the Potency result was “inactive”.

For `O=C(NCCCNc1ccc([N+](=O)[O-])cc1Cl)c1ccccc1F`, the Potency entry is “inactive”.
